According to the supplement of paper PMC6555819:

Test system: VDR:RXRa (NR concentration 270 nM, RXRa partner concentration 90 nM)
Assay: PBM binding z-score (relative to random genomic background probes); higher = stronger binding; sequences stand for … in GC…GCGATTGACAGCGTAGAATGAAGG
Method: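 Protein-binding microarray (Agilent 4x180K custom design, double-stranded 60-nt probes: 5' GC cap, 34-nt variable region, 24-nt constant primer region; full probe sequence given). Purified or IVT nuclear receptor:RXRα heterodimers (3:1 NR:RXRα, mostly 270:90 nM) or homodimers were incubated for 1 h in PBS with 2% milk and no ligand, then detected with Alexa488 antibodies. Fluorescence from o1-orientation probes (~5 replicates averaged) was converted to z-scores against 500 random hg19 background probes. Variable regions are seed direct-repeat (DR0–DR5) sites, all their single-nucleotide variants and half-site ablations.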

Sequence	PBM binding z-score
GCTATTAGTTGAAAGGGCAACCGTATGATTCTCG	0.653
AGAATGAGGCTACCAAAGATCAGGGAAACGCTTG	-0.544
CGAACTAGGACATTGACAGGACAGTGAATAGTAA	-0.192
CCTTACGGGTCACTCCAGGCTATAGCATCGGAGT	2.98
CCTACTGGGCCATTCAGAGGTCATTGACCATATG	3.83
CCAGACAGCTGAAAGGTAACTCAGTCTGGTACGC	-0.0821
TTACCAAGGTGAGCTGAGCTCGTTGATCCAACTC	-0.427
TTACCAAGGCGAGCTGAGGTCGTTGATCCAACTC	1.63
AGAATGAGGTTAAGATCAGTGAAACAGAATACAT	1.47
TCTCGGAGGACACGAAGGACAGAGCTTTCCAGAG	-0.0596
TAGCCTAGGTCATGTGCCAGTATACCACGCGAAC	2.35
AGAACGAGGGCAATGAGTTGATAACACGGGTGGC	5.15
CGAACTACGTCAGAACAGGACAGTGAAGGATGAT	-0.451
CCTAGCAGGCCAATCTGGGTTACTCAAGGCTTGA	-0.43
CCTCGGAGGACTACAGGAGGTCAGAGCTGCCAGA	1.26
TCTTGTAGATCAAGCAGGTTAAGAACGCCTGAGT	0.768
CGTCCAAGCTCAAAGGTCAGTGAAGAGATGACGG	2.31
AGTACGAGGGCACGCTGAGTTGATAGCAGAGTAG	2.29
TAGCCTAGGTCAGGTCGGGCCAGTATACGCTATA	1.03
TCAAGTTGGTCACGGAGGTCACACACGACGGGTA	5.67

Sequence	PBM binding z-score
CAAGCTAGGTCACCGGAAGGTCAAAGTCCGCATG	6.18
GTACCAAGATGAATAGGTCGTTGATGAGTAGGCG	-0.0191
TAGCCTAGGTCAGATCGGGCCAGTAGACGCTATA	0.169
AGTCAAAGTTCATGACGAGGTAACGTAAAGCACG	4.64
TAGCCTAGGTCACTGGGCCAGTATAGTACGCATC	1.45
TCTGCTAGGTCAGTTTGTCAGCTAACGAGCTGCC	0.205
AACTCTAGGTAACCAAGTTCAGTGAATGCCGAAC	3.64
ACTATTAGTTGACTTAGGGCAAGCGATACGACGC	0.174
ACTAGTTGGTCCGCTGAGGTCACACACAATTCGG	3.75
CAAACTAGGTCTAGGTCAAAGTCGGTTTGTGCCA	1.84
TCTAGTTGATCACGGAGGTCACACACGACGGGTA	3.99
ATATGTAGGGTATCGGGTCATTCAGTTTGCGCAT	5.05
CGCGAAAGGTCGTGCTCAGGTGAGTATACCAAAC	3.57
TAGCCTAGGTCATGCGGGCCTGTATAGTGTCGGC	1.75
ATCGAAAGATCGACGAGGTGAGTATACACCGTTT	0.0445
TAGCCTACGTCAGATCGGGCCAGTATACGCTATA	-0.713
ATAGAAAGGTCGAGGTGAGTATAGAGAAAGGGAA	2.79
GGAACGAGGGGAAAGTTGATAGCATCTGTCGACG	-0.259
TCGAGAAGGTTAGGGGCATTCAGAATGGCGTCGA	1.12
CAAACTAGGTCACCGGAAGGTCAACGTCCGCATG	5.72
